# Source: PubChem BioAssay
# ALOX12 inhib: qHTS Assay for Inhibitors of 12-hLO (12-human lipoxygenase); AID 1452, 2008; purified 12-hLO, xylenol orange hydroperoxide absorbance; hit rate 0.12% among 150,000; Potency, µM (highest dose often 57.1 µM), without a hit: top-dose activity change, negative = inhibition, hits mostly inhibitors; also: potency is read from the fitted curve at half-maximal effect; nearly all actives have a fitted effect of over 55% in size
#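 Lipoxygenase turnover measured by absorbance at 573 and 405 nm after Fe-XO development. Human 12hLO 150 nM, arachidonate 40 uM, pH 7.0 Hepes buffer with detergent; 15 min compound preincubation, 30 min reaction.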
# GLA inh pH 4.5: qHTS Assay for Inhibitors of Human alpha-Galactosidase at pH 4.5; Alpha-galactosidase A (Homo sapiens), P06280; purified enzyme, 4-MU-alpha-Gal fluorescence, pH 4.5; activity change, negative = inhibition, % at 105 µM; 230,000 tested, under 10 active; AID 1467, 2008;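 also: 0% = full activity with enzyme and -100% = basal without enzyme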
# Target sequence (P06280 whole entry, looked up): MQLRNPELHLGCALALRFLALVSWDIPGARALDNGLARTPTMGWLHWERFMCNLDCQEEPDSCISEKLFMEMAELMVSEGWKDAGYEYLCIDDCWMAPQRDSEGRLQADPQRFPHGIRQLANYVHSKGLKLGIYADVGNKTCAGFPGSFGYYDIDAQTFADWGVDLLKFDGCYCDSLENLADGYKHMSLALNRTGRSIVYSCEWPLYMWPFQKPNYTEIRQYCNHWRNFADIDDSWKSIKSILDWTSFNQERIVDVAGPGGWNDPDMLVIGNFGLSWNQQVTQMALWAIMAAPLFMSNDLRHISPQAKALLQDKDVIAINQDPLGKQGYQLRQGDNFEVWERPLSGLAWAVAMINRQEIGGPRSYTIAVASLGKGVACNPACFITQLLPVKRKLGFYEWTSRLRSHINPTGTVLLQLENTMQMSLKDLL
# HPGD inh: qHTS Assay for Inhibitors of HPGD (15-Hydroxyprostaglandin Dehydrogenase); 15-hydroxyprostaglandin dehydrogenase [NAD(+)] (Homo sapiens), P15428; purified HPGD, NADH fluorescence kinetic, PGE2 substrate; Potency, µM, inactives show at the top dose activity change, negative = inhibition, usual class: inhibitors; hit rate 4.3% among 150,000; AID 894, 2007; active = well fitted inhibition curve with a large enough effect, not every such curve was filed as active; inconclusive = small, poorly fitted or top-dose-only effect, or another doubt; inactive = no such curve, though single readings can be large or run the other way; also: potency is read from the fitted curve at half-maximal effect
# Target sequence (P15428 whole entry, looked up): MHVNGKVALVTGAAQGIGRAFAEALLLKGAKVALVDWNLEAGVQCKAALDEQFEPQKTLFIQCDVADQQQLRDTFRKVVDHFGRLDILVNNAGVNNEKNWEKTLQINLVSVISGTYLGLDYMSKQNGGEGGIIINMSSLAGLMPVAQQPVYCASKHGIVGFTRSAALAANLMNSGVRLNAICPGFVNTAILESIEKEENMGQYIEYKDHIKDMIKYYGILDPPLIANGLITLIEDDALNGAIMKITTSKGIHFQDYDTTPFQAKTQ
#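 20 nM HPGD preincubated 15 min at room temperature with compound in 50 mM Tris-HCl pH 8, 0.01% Tween 20. Started with 1 mM NAD+ and 30 uM prostaglandin E2; NADH fluorescence (360/450 nm) read 5 times over 30-s intervals, last minus first.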
# PNC inhibitor: High Content Assay for Compounds that inhibit the Assembly of the Perinucleolar Compartment; hit rate 3.1% among 140,000; PC3M PTB-GFP, PNC prevalence imaging, 16 h; stronger effect = lower value; activity change (PNC), negative = inhibition, % at 10 µM;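 active = readout at or below -70, meaning at least 70% loss of cells showing the perinucleolar compartment, a nuclear body marking cancer cells; inconclusive = readout between -30 and a set limit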;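 also: plate controls were DMSO wells for no effect and camptothecin positive control wells for full effect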
#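 Read-out is percentage of cells bearing a perinucleolar compartment, from automated 20x imaging of fixed, Hoechst-stained PC3M PTB-GFP cells. Cells were seeded 4 h, then exposed 16 h to compound (23 nl of library stock) in duplicate plates.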
# ALDH1A1 block: qHTS Assay for Inhibitors of Aldehyde Dehydrogenase 1 (ALDH1A1); Aldehyde dehydrogenase 1A1 (Homo sapiens), P00352; Purified ALDH1A1, NADH fluorescence, propionaldehyde substrate; Potency, µM (top dose mostly 75.3 µM), for the others: at the top dose activity, negative = inhibition, hits mostly inhibitors; hit rate 7.3% among 220,000; AID 1030, 2008; active = well fitted inhibition curve with a large enough effect, not every such curve was filed as active; inconclusive = small, poorly fitted or top-dose-only effect, or another doubt; inactive = no such curve, though single readings can be large or run the other way;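 also: potency is read from the fitted curve at half-maximal effect; plate controls were no enzyme wells and a reference inhibitor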
# aGal spleen mod: qHTS Assay for Inhibitors and Activators of Human alpha-Galactosidase From Spleen Homogenate. Potency, µM (titrated, usually from 80 µM), without a hit: at the top dose activity change, negative = inhibition, most hits filed as inhibitors. hit rate 0.008% among 240,000. human spleen homogenate, 4MU-alpha-Gal fluorescence, 40 min. Alpha-galactosidase A (Homo sapiens), P06280;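 also: potency is read from the fitted curve at half-maximal effect; 0% = enzyme with vehicle and -100% = no enzyme basal signal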
#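 Human spleen homogenate (1 ug) was the enzyme source, with 4-methylumbelliferyl-alpha-D-galactopyranoside (1 mM final) in pH 5.0 citrate buffer with 0.01% Tween-20. Compounds were titrated; after 40 min at 37C, NaOH/glycine stop, 4-MU fluorescence read; AC50 from Hill fits.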
# * = called active by the depositor; u = inconclusive; x = no result shown; [ ] = remark or other dose. Most compounds without a hit are left out; they make up all but 10% or so of the library. Unless noted, calls follow the shape of the dose curve; as a rule, active = well fitted curve in the direction sought with a large enough effect; inconclusive = small, poorly fitted or top-dose-only effect, or another doubt; inactive = no such curve, though single readings can be large; an effect the other way counts as inactive or inconclusive. Unless noted, % is scaled to controls: 0 for no effect and ±100 for the full control effect.
SMILES,ALOX12 inhib,GLA inh pH 4.5,HPGD inh,PNC inhibitor,ALDH1A1 block,aGal spleen mod
CCOC(=O)N1CCC(N2Cc3cccc(C(=O)NCc4ccc(OC)cc4)c3C2=O)CC1,-2%,1,-8%,-13,20µM*,0%
CSc1nc(N2CCOCC2)c2c(c1C#N)CC(C)(C)OC2,7%,10,-9%,31,-5%,-3%
CCN(CC)S(=O)(=O)c1ccc(Cl)c(NC(C)=O)c1,x,0,x,x,u,-2%
O=C(NC(O)C(=O)c1cccs1)c1cccnc1 (stereo not given),-6%,8,-18%,u,10µM*,12%
COc1ccccc1C(=O)Nc1ccccc1N1CCN(S(C)(=O)=O)CC1,6%,-3,u,-91*,u,0%
NCCC[C@@H](CC(=O)N[C@@H]1CCNC[C@H]1C(=O)N[C@H](CC(=O)N[C@@H](CCC(=O)O)CC(=O)O)Cc1ccccc1)NC(=O)C[C@H](Cc1ccccc1)NC(=O)[C@@H]1CCCC[C@H]1N,-1%,1,-4%,x,-7%,-2%
Cc1ccc(NC(=O)CSC2=C(C#N)C(c3ccco3)C3=C(CC(C)(C)CC3=O)N2)cc1 (stereo not given),-12%,-19,-10%,-25,13µM*,u
Cc1ccc(-n2nnc3c(=O)n(Cc4cc(C)ccc4C)cnc32)cc1,-2%,4,-4%,14,8%,3%
O=C1CCCN1Cc1ncnn1-c1ccccc1,-1%,-3,-3%,-100*,7%,0%
O=C(NCCO)c1cc2cc(Cl)cc(Cl)c2oc1=O,x,1,x,x,u,2%
O=C(NC(=S)Nc1ccc(S(=O)(=O)N2CCCCC2)cc1)c1cccs1,4%,0,-24%,-20,u,1%
CCN1CCC[C@@H](OC(=O)C(c2ccccc2)c2ccccc2)C1,2%[25.6 µM],-5,-11%,x,6%[20.9 µM],-4%[29.1 µM]
Cc1cccc(C)c1Nc1nnc(SCc2cc([N+](=O)[O-])cc3c2OCOC3)s1,3%,-3,11µM*,-1,22µM*,10%
COC(=O)C(CCCCNC(=O)OCc1ccccc1)NC(=O)CN (stereo not given),4%,-6,-3%,29,28µM*,2%
Cc1nc2cnc(OCc3ccccc3)nc2n(Cc2ccc(F)cc2)c1=O,-7%,x,-26%,x,u,-9%
COc1cccc(NC(=O)CSc2nnc(-c3ccoc3C)n2-c2ccccc2)c1,-6%,-2,-2%,-87*,u,3%
Cn1cc(-c2nc3cnc(OCc4ccccc4)nc3n(CCC#N)c2=O)c2ccccc21,x,x,x,x,41%,15%
CCOC(=O)c1c(C)oc2c1c1c(c3ccccc32)OCN(Cc2cccnc2)C1,u,-10,-25%,20,0.2µM*,-7%
Cc1cc(S(=O)(=O)N(Cc2ccccc2)Cc2ccc(N(C)C)cc2)ccc1-n1cnnn1,3%,2,-4%,-119*,u,6%
CCN(CC)S(=O)(=O)c1ccc(C)c(NC(=O)CSc2nc3ccccc3[nH]2)c1,-3%,-17,-3%,-92*,u,-15%
CC(=O)c1ccc(NC(=O)CO/N=C(\C)c2cccs2)cc1,-3%,-7,-16%,-7,-18%,12%
COc1ccc(/C=N/NC2=NCCCCC2)cc1,14%,1,13µM*,3,u,5%
COc1ccc(NC(=O)CNc2ccc(C#N)cc2)cc1,x,9,x,x,22µM*,7%
CCS(=O)(=O)Nc1ccc(C(=O)OC)cc1,-4%,-7,14µM*,0,-1%,-3%
O=S(=O)(NC1CCCC1)c1ccc(S(=O)(=O)NC2CCCC2)cc1,-5%,-1,-12%,u,-7%,-7%
SMILES,ALOX12 inhib,GLA inh pH 4.5,HPGD inh,PNC inhibitor,ALDH1A1 block,aGal spleen mod
Cc1ccc(Cn2c(SCC(=O)NCC3CCCO3)nc3ccsc3c2=O)cc1 (stereo not given),x,-1[21.1 µM],x,x,20µM*,4%
Cc1ccc2nc(Cl)c3nnnn3c2c1,x,11,x,x,28µM*,24%
c1ccc2c(c1)CCN(c1nc3cc4c(cc3s1)OCO4)C2,8%,-8,32µM*,u,25µM*,2%
C/C(N)=C(/C#N)C(=O)CSc1nc2ccccc2c(=O)n1-c1ccccc1C,-6%,3,-21%,-22,28µM*,0%
O=C(NCc1ccccc1)c1ccc(S(=O)(=O)N2CCCC2)cc1,4%,9,3%,u,u,-9%
Cc1ccc(NC(=O)Cn2c(O)c(N=NC(=O)c3ccncc3)c3ccccc32)cc1,x,-2,x,x,4.5µM*,1%
C=C1CC[C@H](O)C/C1=C/C=C1\CCC[C@]2(C)C([C@H](C)CCCC(C)(C)O)CC[C@@H]12 (stereo not given in full),x,x,x,x,5%,-2%
Fc1ccccc1C(c1nnnn1C1CCCC1)N1CCN(Cc2ccccc2)CC1 (stereo not given),-1%,-7,2%,-23,u,3%
COc1ccc(CSc2nc(C)cc(=O)[nH]2)cc1Br,-4%,-3,16µM*,-22,4%,9%
Nc1c(Br)cc2oc(-c3ccccc3)nc2c1Br,0%,-12,-4%,u,7%,-25%
O=C1CC(N2CCN(Cc3ccccc3)CC2)C(=O)N1c1ccc2c(c1)OCCO2 (stereo not given),10%,-8,-5%,u,7.1µM*,7%
COc1cc([N+](=O)[O-])cc(/C=N/NC(=O)Cn2cncn2)c1O,x,-7,x,x,x,1%
Cn1cccc1C(C#N)c1cccc(F)c1C#N (stereo not given),x,-9,x,x,25µM*,-1%
O=C(C1CCC(CNc2c(N3CCCCC3)c(=O)c2=O)CC1)N1CCCCC1 (stereo not given),-1%,1,0.4µM*,-23,-1%,-2%
COc1ccccc1CN1CCN(Cc2nc(-c3cccs3)no2)CC1,x,7,x,x,1%,5%
O=C(CN1CCC(C(O)(c2ccccc2)c2ccccc2)CC1)Nc1cc(Cl)ccc1Cl,14%,-10,-12%,-100*,u,12%
Cc1noc(C)c1-c1nccc(NC2CC2)n1,x,x,x,x,-4%,-1%
Nc1nc(NC(=O)c2ccco2)nn1-c1ccccc1,-4%,-3,-1%,-90*,-6%,-1%
CN1C(CC(=O)Nc2ccc(Cl)cc2Cl)c2ccccc2CC1(C)C (stereo not given),x,-11,x,x,x,4%
